Here are results for 19 compounds from PubChem BioAssay AID1159577 (Broad Institute, 2015).

The whole screen tested about 1,300 compounds, of which about 240 (18%) were called active. About 8% were inconclusive and are not listed. These entries were drawn from the full list. Entries with a potency or affinity are not part of this list. Unmarked numbers belong to inactive results. How the calls were made is not given here.

The test in a line: HepG2 cell cytotoxicity, dose response, cytotoxicity control, cherry-picked samples (AID 1159577).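 Further: 0% = neutral control wells and -100% = positive control wells.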 The conditions noted are these: HepG2 cytotoxicity counterscreen, plate reader; series mostly up to 19.5 µM; activity change, negative = cytotoxicity: at the top concentration.
On to `COc1ccc(S(=O)(=O)N2CCC3(CC2)CN(Cc2ccncc2)[C@H](CO)c2[nH]c4cc(OC)ccc4c23)cc1`, for which the “activity change, negative = cytotoxicity” value was -18.8%. For `COc1cccc(-c2ccc3c(c2)[C@H]2[C@H](CCN2C(=O)C2CCCCC2)[C@@H](CO)N3)c1`, the “activity change, negative = cytotoxicity” value is -20.9%. Then `C[C@@H]1CN([C@@H](C)CO)C(=O)c2cccc(NC(=O)c3nc4ccccc4s3)c2O[C@H]1CN(C)C(=O)NC1CCCCC1`, with -10%.

Turning to `N#C[C@@H]1[C@H](c2ccc(-c3cccc(F)c3)cc2)[C@H](CO)N1C(=O)NC1CCCC1`, the “activity change, negative = cytotoxicity” value is -17%. Then `N#C[C@@H]1[C@H](c2ccc(-c3cccc(F)c3)cc2)[C@@H](CO)N1C(=O)NC1CCCC1`, with -2.38%; and `OC[C@H]1[C@@H](c2ccc(-c3cccnc3)cc2)[C@@H]2CN(CC3CC3)CCCCN12`, with 14.9%. For the compound `OC[C@H]1[C@@H](c2ccc(-c3cccnc3)cc2)[C@H]2CN(CC3CC3)CCCCN21`, the “activity change, negative = cytotoxicity” value is 26.9%. On to `OC[C@@H]1Nc2ccc(C3=CCCCC3)cc2[C@@H]2[C@H]1CCN2Cc1nccs1`, for which the “activity change, negative = cytotoxicity” value was -8.83%. Next, `C[C@@H]1CN([C@@H](C)CO)C(=O)c2c(c3ccccc3n2C)-c2ccccc2CO[C@@H]1CN(C)Cc1ccc(Oc2ccccc2)cc1`: -14%. With `C[C@H]1CN([C@@H](C)CO)C(=O)c2c(c3ccccc3n2C)-c2ccccc2CO[C@@H]1CN(C)Cc1ccc(Oc2ccccc2)cc1`, the “activity change, negative = cytotoxicity” value was -45.3%. Consider `C[C@@H]1CN([C@@H](C)CO)C(=O)c2c(c3ccccc3n2C)-c2ccccc2CO[C@@H]1CN(C)C(=O)c1cc(Cl)cc(Cl)c1`, for which the “activity change, negative = cytotoxicity” value was -16.3%. Then `C[C@@H]1CN([C@@H](C)CO)C(=O)c2c(c3ccccc3n2C)-c2ccccc2CO[C@H]1CN(C)Cc1ccc(Cl)c(Cl)c1`, with 3.18% [at 21 µM]; and `C[C@@H]1CN([C@H](C)CO)S(=O)(=O)c2ccc(-c3cccc(C(=O)N(C)C)c3)cc2O[C@H]1CN(C)Cc1ccc2c(c1)OCO2`, with 0.311%; and `COCC#Cc1ccc(CC[C@H]2O[C@H]3CC[C@H](CO)O[C@H]3C[C@@H]2n2cc(C3CC3)nn2)cc1`, with 1.23%. Next, `COc1cccc(NC(=O)N2CC(=O)N3[C@H](CO)[C@@H](c4ccc(C#CCC5CCCC5)cc4)[C@H]3C2)c1`: -4.34%.

Consider `COc1ccc2c3c(n(C)c2c1)[C@H](CO)N(C(=O)Nc1ccc(F)cc1)CC31CCN(Cc2cccnc2)CC1`, for which the “activity change, negative = cytotoxicity” value is -0.659%. Then `COc1cccc(C#Cc2ccc([C@H]3[C@@H](CO)N4C(=O)CN(C(=O)Cc5ccccc5)C[C@H]34)cc2)c1`, with 3.61%; and `Cc1ccc(-c2ccc([C@H]3[C@@H](CO)N4C(=O)CN(C(=O)Nc5cccc(F)c5)C[C@H]34)cc2)cc1`, with 2.67%; and `C[C@H]1CN([C@@H](C)CO)C(=O)c2c(c3ccccc3n2C)-c2ccccc2CO[C@H]1CN(C)C(=O)c1cc(Cl)cc(Cl)c1`, with 4.79% [at 21 µM].
